According to PMC5540273 (PLoS ONE, 2017):

Assays:
Conditions in all cases: concentration: 1 μM, replicates: in singlicate; n = 1
[1] = test system: T1, JNK3
T1 construct: gene MAPK10

[2] = test system: KIT-autoinhibited
[3] = test system: KIT
[4] = test system: LATS1
[5] = test system: LATS2
[6] = test system: LCK
[7] = test system: LIMK1
[8] = test system: LIMK2
[9] = test system: T2, LKB1
T2 construct: gene STK11

[10] = test system: T3, LOK
T3 construct: gene STK10

[11] = test system: LRRK2
[12] = test system: LTK
[13] = test system: LYN
[14] = test system: T4, LZK
T4 construct: gene MAP3K13

[15] = test system: MAK
[16] = test system: MAP3K15
[17] = test system: MAP3K1
[18] = test system: MAP3K2
[19] = test system: MAP3K3
[20] = test system: MAP3K4
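Also: KINOMEscan kinase panel screen.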

| SMILES | %Inh [1] | %Inh [2] | %Inh [3] | %Inh [4] | %Inh [5] | %Inh [6] | %Inh [7] | %Inh [8] | %Inh [9] | %Inh [10] | %Inh [11] | %Inh [12] | %Inh [13] | %Inh [14] | %Inh [15] | %Inh [16] | %Inh [17] | %Inh [18] | %Inh [19] | %Inh [20] |
| --- | --- | --- | --- | --- | --- | --- | --- | --- | --- | --- | --- | --- | --- | --- | --- | --- | --- | --- | --- | --- |
| COc1ccc(CSc2nnc(-c3ccc4ncsc4c3)o2)cc1C(F)(F)F | 0% | 0% | 18% | 12% | 0% | 0% | 0% | 0% | 2% | 0% | 0% | 0% | 0% | 0% | 0% | 0% | 0% | 0% | 0% | 7% |
| CCn1c(-c2ccccc2)nc2cnccc21 [SB-733416] | 7% | 0% | 8% | 0% | 0% | 18% | 20% | 0% | 0% | 0% | 51% | 0% | 0% | 0% | 11% | 22% | 14% | 2% | 0% | 0% |
| Cn1cnc2c(N)ncnc21 [SKF-97623] | 0% | 35% | 0% | 22% | 0% | 0% | 0% | 0% | 36% | 4% | 0% | 0% | 0% | 2% | 0% | 0% | 0% | 0% | 0% | 0% |
| COc1nccc(-c2c(-c3ccc(F)cc3)ncn2CCCN2CCOCC2)n1 [SB-282852] | 51% | 20% | 0% | 0% | 27% | 25% | 0% | 0% | 0% | 45% | 0% | 0% | 0% | 0% | 29% | 0% | 0% | 0% | 13% | 7% |
| O=C(Nc1n[nH]c2cc(-c3ccsc3)ccc12)C1CC1 [SB-732932] | 30% | 0% | 56% | 2% | 15% | 0% | 0% | 0% | 0% | 3% | 0% | 0% | 4% | 52% | 41% | 45% | 23% | 17% | 5% | 5% |
| COC(=O)C(Cc1ccccc1)NC(=O)NC1CCN(c2ccnc(Nc3ccc(F)cc3)n2)C1 (stereo not drawn) [GSK1379714] | 0% | 9% | 11% | 0% | 15% | 21% | 0% | 9% | 21% | 3% | 0% | 0% | 22% | 23% | 35% | 0% | 0% | 0% | 0% | 0% |
| Cc1ccc(NC(=O)Nc2ccc(Cl)c(C(F)(F)F)c2)cc1-c1ccc(C(=O)Nc2ccncc2)cc1 [GSK1398470] | 0% | 45% | 99.5% | 0% | 15% | 57% | 28% | 14% | 6% | 65% | 0% | 4% | 42% | 0% | 15% | 0% | 3% | 0% | 0% | 14% |
| COc1ccc(Nc2nccc(-c3ccc(NC(=O)c4cc5cc(F)ccc5[nH]4)cc3)n2)cc1 [GSK1229496] | 3% | 0% | 11% | 0% | 1% | 0% | 38% | 7% | 15% | 0% | 0% | 0% | 0% | 21% | 22% | 0% | 0% | 5% | 0% | 0% |
| CS(=O)(=O)CCNCc1nc(-c2ccc3ncnc(Nc4ccc5c(cnn5Cc5ccccc5)c4)c3c2)cs1.Cl.Cl [GW569716] | 4% | 0% | 6% | 0% | 0% | 9% | 0% | 0% | 0% | 0% | 22% | 0% | 0% | 42% | 11% | 0% | 12% | 1% | 0% | 5% |
| COc1ccc(-c2coc3ccc(-c4nnc(C)o4)cc23)cc1 | 0% | 0% | 1% | 0% | 0% | 0% | 0% | 0% | 5% | 0% | 0% | 0% | 10% | 0% | 0% | 0% | 0% | 0% | 0% | 8% |
| COc1ccc(Nc2nccc(N3CCC(NC(=O)c4cc5ccccc5s4)C3)n2)cc1 (stereo not drawn) [GSK1379738] | 10% | 0% | 7% | 0% | 1% | 16% | 8% | 17% | 0% | 0% | 0% | 0% | 0% | 23% | 86% | 0% | 5% | 0% | 0% | 29% |
| Cc1ccc(NC(=O)Nc2ccccc2)cc1-c1ccc(C(=O)Nc2ccncc2)cc1 [GSK1398471] | 8% | 0% | 99.7% | 0% | 0% | 35% | 18% | 0% | 0% | 25% | 0% | 0% | 66% | 0% | 17% | 0% | 8% | 0% | 0% | 0% |
| CN1c2ccc(-c3ccc(C(N)=O)cc3)cc2-c2[nH]ncc2S1(=O)=O | 0% | 20% | 0% | 9% | 0% | 5% | 0% | 0% | 10% | 5% | 0% | 0% | 0% | 0% | 0% | 0% | 0% | 21% | 12% | 0% |
| COc1cccc(C2=C(Nc3cc(Cl)c(O)c(Cl)c3)C(=O)NC2=O)c1 [SB-390767] | 15% | 0% | 0% | 1% | 0% | 0% | 31% | 0% | 0% | 0% | 55% | 96.8% | 0% | 0% | 4% | 0% | 12% | 0% | 0% | 7% |
| Nc1nccc(-c2c(-c3ccc(F)cc3)ncn2C2CCN(Cc3ccccc3)CC2)n1 [SB-219980] | 95.4% | 0% | 0% | 13% | 0% | 0% | 13% | 0% | 36% | 18% | 0% | 11% | 0% | 0% | 0% | 0% | 0% | 29% | 0% | 0% |
| CNc1cc(-c2ccc3c(N)n[nH]c3c2)nc(N)n1 [GSK2224810] | 0% | 0% | 19% | 0% | 20% | 0% | 0% | 9% | 0% | 0% | 0% | 0% | 0% | 18% | 0% | 0% | 0% | 0% | 0% | 0% |
| COc1ccc(Nc2nccc(N3CCC(NC(=O)C(C)c4ccc(Cl)cc4)C3)n2)cc1 (stereo not drawn) [GSK1379735] | 0% | 5% | 31% | 4% | 0% | 33% | 19% | 0% | 0% | 0% | 51% | 61% | 0% | 0% | 9% | 11% | 5% | 0% | 0% | 16% |
| c1ccc(-c2ccnc3[nH]ccc23)cc1 [SB-693578] | 11% | 0% | 1% | 0% | 53% | 7% | 6% | 0% | 0% | 0% | 44% | 0% | 0% | 11% | 0% | 26% | 19% | 50% | 5% | 12% |
